Assay outcomes as filed in PubChem BioAssay.
Compounds with a hit are over-represented: about 19% of the library has one in this group of screens.
KB-V1 MDR tox = KB-V1 MDR subline cytotoxicity; AID 1347076; 400,000 compounds, 3.4% hits; KB-V1 MDR cells viability, CellTiter-Glo, 72 h; Potency, µM (doses to about 46.1 µM), hits mostly cytotoxic; note: nearly all actives have a fitted effect of over 60% in size
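Cytotoxicity toward P-gp-expressing KB-V1 cells was determined as loss of CellTiter-Glo luminescence after 72 h at 37 degrees C. Compounds were tested in quantitative HTS format across a concentration range, with curves fitted to normalized data.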
DT40 TDP1 CPT = DT40-hTDP1 cell growth loss with CPT. Potency, µM (titrated, usually from 46.2 µM), inactives show at the highest dose activity change, negative = growth inhibition, hits mostly inhibitors. chicken DT40 Tdp1-/-;hTDP1 cells + 20 nM CPT, ATP luminescence, 48 h. 420,000 compounds, 12% hits; note: nearly all actives have a fitted effect of over 55% in size
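Cell growth measured by CellTiter-Glo luminescence after a minimum 48 h, 37 C compound exposure with 20 nM CPT in Tdp1-knockout DT40 cells stably expressing hTDP1, seeded 400/well; qHTS titration format.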
DT40 TDP1 no CPT = qHTS for Inhibitors of human tyrosyl-DNA phosphodiesterase 1 (TDP1): qHTS in cells in absence of CPT; DT40 Tdp1-/- hTDP1 cells, no CPT, ATP luminescence, 48 h; 420,000 compounds, 15% hits; Potency, µM (doses to about 46.2 µM), for the others: at the highest dose activity change, negative = growth inhibition, most hits filed as inhibitors; note: nearly all actives have a fitted effect of over 55% in size
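Camptothecin absent (DMSO only). Human TDP1-complemented DT40 knockout cells, 400 cells/well, 37 °C for minimum 48 hr; ATP measured via CellTiter-Glo, 30 min dark incubation, luminescence.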
KB-3-1 tox = kills parental KB-3-1 adenocarcinoma cells. Potency, µM (top dose mostly 46.1 µM), usual class: cytotoxic. 400,000 compounds, 1.4% hits. KB-3-1 viability, CellTiter-Glo ATP luminescence, 72 h; note: nearly all actives have a fitted effect of over 60% in size
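Parental KB-3-1 adenocarcinoma cells in phenol-red-free DMEM with 10% FBS were pin-treated with compounds at several concentrations, incubated 72 h at 37 °C, and viability read by CellTiter-Glo luminescence; concentration-effect curves were fitted after normalization.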
HT1080 IDH1KD tx = HT-1080 IDH1 knockdown cell toxicity (counter line); HT-1080 IDH1 knockdown viability, ATP luminescence, 48 h; Potency, µM (titrated, usually from 46.1 µM), for the others: at the top dose activity, negative = toxicity, most hits filed as cytotoxic; 360,000 compounds, 2% hits; AID 686971;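 note: 0% = DMSO wells and -100% = cell-free medium wells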
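CellTiter-Glo luminescence after 48 h compound exposure at 37 degrees C of IDH1-knockdown HT-1080 cells in 5% FBS RPMI. %Activity scaled between DMSO wells and cell-free media wells, with curves fitted and assigned curve classes.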
HT1080NT lethal = kills 2HG-producing HT-1080-NT fibrosarcoma cells. HT-1080-NT fibrosarcoma viability, CellTiter-Glo ATP luminescence, 48 h. Potency, µM (highest dose often 46.1 µM), for inactives: at the top dose activity, negative = less viability, actives largely listed as cytotoxic. 360,000 compounds, 1.6% hits;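 note: NT is the 2HG producing partner of a matched IDH1 knockdown line; 0% = DMSO-treated cells and -100% = media-only wells without cells; nearly all actives have a fitted effect of over 55% in size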
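750 cells/well, RPMI + 5% FBS; 2 h settle, compound pin-transfer, 48 h at 37 degrees C. CellTiter-Glo 10 min RT, luminescence. Normalized to DMSO and media-only wells.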
* = called active by the depositor; i = inactive; ? = inconclusive; · = not tested or not shown; ! = a repeat was not active; [ ] = remark or other dose. Calls come from the whole dose curve; as a rule, active = well fitted curve in the direction sought with a large enough effect; inconclusive = small, poorly fitted or top-dose-only effect, or another doubt; inactive = no such curve, though single readings can be large; an effect the other way counts as inactive or inconclusive. Unless noted, % is set by controls: 0 for no effect and ±100 for the full control effect; potency is the fitted concentration of half-maximal effect.

SMILES	KB-V1 MDR tox	DT40 TDP1 CPT	DT40 TDP1 no CPT	KB-3-1 tox	HT1080 IDH1KD tx	HT1080NT lethal
O=C1N[C@H](Cc2ccccc2)COC(=O)[C@@H](Cc2ccc(F)cc2)CC/C=C/C[C@H]1CC(=O)N(CCO)Cc1ccccc1	i	18µM*	?	?	-26%	?
COCCNC(=S)NCc1ccc2[nH]c3c(c2c1)CCCC3	?	-15%	-26%	i	-19%	-21%
COc1ccc(CNC(=O)C2CCCN2S(=O)(=O)c2ccccc2)cc1 (stereo not drawn)	?	?	?	i	-2%	11%
COc1cc(-c2cc(C(=O)N3CCN(c4ccccn4)CC3)c3ccccc3n2)cc(OC)c1OC	?	?	23µM*	?	-11%	6%
CCc1ccc(NC(=O)Cn2c(=O)n(CCCCC(=O)NCc3ccccc3Cl)c(=O)c3ccccc32)cc1	i	?	?	i	·	·
COc1ccc(NS(=O)(=O)c2ccc(C)c(C(=O)N3CCCCCCC3)c2)cc1	?	?	?	i	-9%	-7%
S=C(NCCc1ccccn1)Nc1cc(Cl)cc(Cl)c1	i	-27%	-16%	i	-16%	?
O=C(N/N=C/c1cccc([N+](=O)[O-])c1)c1ccc(COc2ccccc2-c2ccccc2)cc1	16µM*	21µM*	23µM*	?	-2%	4%
CCOc1ccccc1NC(=O)c1nc[nH]c1C(=O)Nc1ccccc1OCC	i	16µM*	?	?	-3%	-5%
Cc1ccccc1CSCc1nc(N)nc(Nc2ccccc2C)n1	i	?	?	i	-9%	-4%
CCOC(=O)C1CCN(C(=O)Cn2ncc3c([nH]c4ccc(C)cc43)c2=O)CC1	i	-1%	6%	i	·	·
CC1(C(=O)Nc2ccc3c(c2)OCO3)CCN1C(=O)Cc1cccc2ccccc12 (stereo not drawn)	i	21µM*	16µM*	i	-19%	-16%
CCN(CC)S(=O)(=O)c1ccc2oc(C(=O)NC3CC3)c(C)c2c1	?	-22%	10µM*	i	0%	2%
COc1ccc(CCn2c(=S)[nH]c3cc(C(=O)N4CCOCC4)ccc3c2=O)cc1OC	?	?	18µM*	i	-15%	-19%
CCNc1ncc2nc(-c3ccc(Cl)cc3)c(=O)n(C)c2n1	·	-3%	0%	·	·	·
COC(=O)c1ccc(N2C(=O)CC(SCC(=O)Nc3ccc(OC)cc3)C2=O)cc1 (stereo not drawn)	i	15µM*	5.2µM*	i	1%	-2%
CCN1C(=O)C(Cc2nc3ccccc3c(=O)n2-c2ccccc2)c2ccccc21 (stereo not drawn)	4.1µM*	-21%	-27%	i	-12%	-11%
CN(C)c1cccc(C(=O)Nc2nc3ccccc3[nH]2)c1	?	?	12µM*	?	?	-29%
Cc1nc(SCC(=O)NCc2ccco2)nc(C)c1C	i	7%	7%	i	7%	1%
COc1cc(CNCCO)cc(Br)c1OCc1ccccc1Cl	?	23µM*	?	?	-29%	-2%
O=C(C[C@@H]1C/C=C\CC[C@H](Cc2ccc(F)cc2)C(=O)OC[C@@H]2CCCN2C1=O)NCCO	i	?	?	i	-1%	28%
Cc1ccc(-n2c(Cc3ccccc3)nnc2SCC(=O)NNC(=O)Cc2ccccc2)cc1	i	-2%	-13%	i	10%	-2%
O=C(NC(=S)NCc1ccccc1)C1CCCCC1	i	18µM*	21µM*	i	-4%[9.24 µM]	-9%
CC(=O)c1cccc(-c2ccnc3c2CC(C(=O)NCc2ccco2)O3)c1 (stereo not drawn)	0.92µM*	0.82µM*	0.82µM*	1.2µM*	1.3µM*	?
COc1cccc(/C=N/NC(=O)c2ccc([N+](=O)[O-])cc2Cl)c1O	9.2µM*	4.6µM*	4.6µM*	i	?	?
